Experimental data as given in PubChem BioAssay (NCI).
Compounds without any hit were thinned out: in the full panel of roughly 83,000, 20% have a hit.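 Growth was measured after 48 h exposure to one concentration of compound in 96-well plates. Values under 10 count as active.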 Unmarked numbers belong to inactive results. The source made the active and inactive calls.

Assays:
Assay in all cases: NCI-60 one-dose screen, 48 h (100 = growth as untreated, 0 = no growth, -100 = all killed)
SK-MEL-2 melanoma = settings: 10 µM unless noted
SN12C renal = settings: 10 µM unless noted
UO-31 renal = settings: 10 µM unless noted
ACHN renal = settings: 10 µM unless noted
CAKI-1 renal = settings: 10 µM unless noted
A498 renal = settings: 10 µM unless noted
CCRF-CEM leukemia = settings: 10 µM unless noted
MOLT-4 leukemia = settings: 10 µM unless noted
SR leukemia = settings: 10 µM unless noted
RPMI-8226 leukemia = settings: 10 µM unless noted
OVCAR-8 ovarian = settings: 10 µM unless noted
OVCAR-5 ovarian = settings: 10 µM unless noted
OVCAR-4 ovarian = settings: 10 µM
SK-OV-3 ovarian = settings: 10 µM unless noted
IGROV1 ovarian = settings: 10 µM unless noted
OVCAR-3 ovarian = settings: 10 µM unless noted
HS 578T breast = settings: 10 µM unless noted
TK-10 renal = settings: 10 µM unless noted
NCI/ADR-RES ovarian = settings: 10 µM unless noted
EKVX NSCLC = settings: 10 µM unless noted

Compound | growth (SK-MEL-2 melanoma) | growth (SN12C renal) | growth (UO-31 renal) | growth (ACHN renal) | growth (CAKI-1 renal) | growth (A498 renal) | growth (CCRF-CEM leukemia) | growth (MOLT-4 leukemia) | growth (SR leukemia) | growth (RPMI-8226 leukemia) | growth (OVCAR-8 ovarian) | growth (OVCAR-5 ovarian) | growth (OVCAR-4 ovarian) | growth (SK-OV-3 ovarian) | growth (IGROV1 ovarian) | growth (OVCAR-3 ovarian) | growth (HS 578T breast) | growth (TK-10 renal) | growth (NCI/ADR-RES ovarian) | growth (EKVX NSCLC)
Brc1ccc(-c2nnc3c4[nH]ccc4ncn23)cc1 | 92.2% | 90.5% | 58.6% | 78.7% | 87.3% | 70.6% | 97.3% | 77.2% | 82.1% | 84.4% | 95.3% | 113% | 91.1% | 93.2% | 69.6% | 85.7% | 93.6% | – | – | –
Cc1ccc2c(c1)C(C)Cc1c(Cl)ncnc1N2C (stereo unspecified) | -21.4% (active) | 32.8% | 18% | 32% | 31% | -19.2% (active) | 49.7% | 13.6% | 22.6% | 28.2% | 11.9% | 40.4% | 19.5% | 15.7% | 61% | 6.8% (active) | 32.7% | 18.3% | 10.7% | –
FC(F)(F)c1ccc2c(c1)Sc1ccccc1N2 | 106% | 100% | 73.6% | 101% | 82% | 80.7% | 102% | 88.7% | 89.5% | – | 96.7% | 98.2% | 97% | 105% | 92.6% | – | 85.5% | 101% | 104% | –
O=C(N/N=C/c1c(Cl)cccc1Cl)c1cccc(Nc2ccnc(C(F)(F)F)c2)c1 | 92.2% | 91% | 77.4% | 87.5% | 88% | 95.3% | 87.8% | 88.1% | 106% | 70.1% | 89.9% | 108% | 69.3% | 102% | – | 137% | 107% | 90.8% | 102% | –
CCOC(=O)c1nc2c3ccccc3ccn2c1C(=O)OC | 102% | 96.9% | – | 94% | 97.2% | 64% | 88.2% | 84.5% | 130% | 86.9% | 100% | 89.5% | – | 94% | 94.3% | 106% | 105% | 81.1% | 102% | –
CN(C)c1ccc(-c2ccc(-c3ccc(C(=N)N)cc3)s2)cc1 | 107% | -50.1% (active) | 80.8% | – | 96.6% | 0.528% (active) | -22.5% (active) | 2.73% (active) | 5.33% (active) | -40% (active) | 57.6% | -55.2% (active) | 8.97% (active) | – | -63.5% (active) | -85.3% (active) | 104% | -87.9% (active) | 46.3% | –
Cc1cc(C)c(O)c(CNCCCCCCNCc2cc(C)cc(C)c2O)c1 | -61.8% (active) | 29.8% | – | -42.3% (active) | 26.2% | 21.4% | -19.9% (active) | -28.1% (active) | -48.3% (active) | -20.8% (active) | -12.4% (active) | 13.9% | 46.1% | 84.9% | 36.4% | 22% | -44.9% (active) | -28% (active) | 8.8% (active) | –
Cc1ccc(S(=O)(=O)n2cc(C(=O)C(=O)N3CCCCC3)c3ccccc32)cc1 | 90.6% | 85.3% | 53.6% | – | 58.9% | 90.8% | 74.9% | 86.9% | 57.6% | 45.9% | 91.9% | 76.3% | 49.9% | 92% | 71.9% | 77% | – | 103% | 73.8% | –
COc1ncc(-c2ccc3nc(N)n(-c4ccccc4C(F)(F)F)c(=O)c3c2)cc1S(=O)(=O)Nc1ccc(F)cc1F | 29.2% | 56% | -13.4% (active) | 69.3% | 17.3% | -22.2% (active) | 24.5% | 74.5% | 39% | 2.65% (active) | 50.1% | 14.7% | – | 72.1% | 8.17% (active) | 6.35% (active) | 42.3% | 54.5% | 25.4% | –
COc1ccc2c(c1)C(C)Cc1c(ncnc1-n1cnc3ccccc31)N2C (stereo unspecified) | – | 24.5% | 46.9% | 50.1% | – | -0.234% (active) | 9.22% (active) | 17.8% | 11.8% | 26.5% | 17.8% | 48.7% | 70% | 14.5% | 50.7% | 6% (active) | 31.6% | 63.7% | 11.3% | 40.4%
[2H]C1([2H])CCN(C(=O)C2CC2)c2cc(NS(=O)(=O)c3ccc(-c4cccc(C(N)=O)c4)cc3)ccc21 | – | 43.7% | 77.8% | 73.5% | 72.3% | -0.663% (active) | 30.7% | 44.3% | 38.1% | 37.1% | 53.9% | 60.6% | – | 26.1% | 32.4% | 12.4% | 18.7% | 64.2% | 95% | 72.7%
O=C(Nc1ccc(CN2CCOCC2)c(C(F)(F)F)c1)c1nc2ccc3[nH]ncc3c2c2c1CCCC2 | – | 94.4% | 73% | 91.5% | – | 113% | 84.8% | 76.3% | 95.8% | 83.3% | 93.5% | 104% | 91% | – | 95.8% | 102% | 95.7% | 104% | 96.3% | 87.3%
COc1ccc(C(C(=O)O)c2ccc(OC)cc2)cc1 | – | 121% | 108% | 109% | 112% | 86.7% | – | 104% | 106% | 111% | 113% | 108% | 103% | 116% | 118% | – | 129% | 114% | 117% | 106%
CC(C)OC(=O)Nc1cc(F)ccc1F | – | 99.5% | 89.7% | 100% | 96.5% | 96.9% | 103% | 101% | 96.1% | 103% | 100% | 93.8% | 106% | 101% | 93.7% | – | 110% | 97.7% | 102% | 98.8%
CC1(C)CC[C@]2(C(N)=O)CC[C@]3(C)C(=CC[C@@H]4[C@@]5(C)C/C(=C/c6ccncc6)C(=O)C(C)(C)[C@@H]5CC[C@]43C)[C@@H]2C1 | – | -78.1% [100 µM] (active) | -98.1% [100 µM] (active) | -82.5% [100 µM] (active) | -58.3% [100 µM] (active) | -80.4% [100 µM] (active) | -10% [100 µM] (active) | -13.6% [100 µM] (active) | 2.61% [100 µM] (active) | -29.1% [100 µM] (active) | -28.6% [100 µM] (active) | -81.9% [100 µM] (active) | – | -45.7% [100 µM] (active) | -72.3% [100 µM] (active) | -69.5% [100 µM] (active) | -22.1% [100 µM] (active) | -89.5% [100 µM] (active) | -48% [100 µM] (active) | -52.8% [100 µM] (active)
CSc1nc2sc3cc(Cl)c(Cl)cc3n2c(=N)c1C#N | – | 98.4% | 69.3% | 117% | 87.9% | 116% | 107% | – | 106% | 112% | 91.4% | 123% | 97.5% | 89.3% | – | 110% | 91.9% | 121% | 101% | 80.1%
